PubChem BioAssay
Several values for one entry are separate records, joined by “and”; a condition that tells them apart may be missing. Identical values can stand only once. Results filed as inconclusive are left out. Activity calls are given as the source filed them.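 Rule for the calls, unless noted: active = thallium flux through the channel raised or lowered by more than 3 SD from vehicle-only wells, actives on both sides; inactive = the rest.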

How the values were obtained:
[1] = compounds altering viability of human ES cells (AID 493140; call rule not given here;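 note: cells exposed to compounds for four days before counting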); details: human embryonic stem cell survival screen; stronger effect = higher value
[2] = signal quenchers or enhancers, Cy5 substrate/SSB – biochemical, NIH Clinical Collection, E. coli SSB, artefact control for HCV NS3 helicase inhibitor project (AID 743268; call rule not given here); details: Cy5-oligo bound E. coli SSB, fluorescence interference
[3] = tested on: Hepatitis C virus NS3 helicase; assay: blockers of NS3h binding to DNA – biochemical, fluorescence polarization, NIH Clinical Collection, primary screen (AID 743270; call rule not given here); details: NS3 helicase binding to Cy5-dT15 DNA, stronger effect = higher value, concentration not given here
[4] = target: Single-stranded DNA-binding protein (Escherichia coli (strain K12)) (UniProt P0AGE0); assay: SSB-ssDNA binding inhibitors – biochemical, fluorescence polarization, NIH Clinical Collection, counter-screen for HCV NS3 helicase inhibitor project (AID 743271; in the data active = inhibition above about 28%); details: E. coli SSB-DNA binding, stronger effect = higher value, concentration not given here
[5] = compounds distorting NS3 helicase fluorescence signal – biochemical, NIH Clinical Collection, artefact control for HCV NS3 helicase inhibitor project (AID 743272; call rule not given here;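 note: HCV NS3 helicase with a Cy5 labelled single stranded DNA probe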); details: fluorescence interference counterscreen, HCV NS3 helicase assay; stronger effect = lower value
[6] = Wnt pathway potentiators raising nuclear beta-catenin – imaging, WNT3A-conditioned medium, mouse C2C12, NPC library, primary screen (AID 1117326; in the data active = nuclear beta-catenin stimulation mostly above about 4.2%, no sharp cut-off; inactive = mostly below about 10%); details: stronger effect = higher value
[7] = stimulators of insulin release from INS-1E, primary screen, cell-based, 5 mM glucose, NPC library (AID 1117329;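 active = compound raises insulin release from rat beta cells at 5 mM glucose, no numeric limit stated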); details: rat INS-1E insulin secretion, at 10 µM, stronger effect = higher value
[8] = growth inhibition of GSK3B-pretreated HCT116 cells – cell-based, CellTiter-Glo, 0.2 to 20 µM (AID 1117336;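 active = compounds lowering colon cancer cell viability after pretreatment blocking the GSK3B kinase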); details: HCT116 viability after GSK3B inhibitor, at 20 µM, stronger effect = higher value
[9] = inhibition of endothelial tube formation, primary screen, imaging, VEGF stimulated, CD31 staining, tube area, NPC library (AID 1117340;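 active = compound that reduces growth-factor-driven endothelial tube area in a mixed cell culture, no cutoff stated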); details: VEGF-stimulated ADSC/ECFC co-culture, at 10 µM, stronger effect = higher value
[10] = GLP1 release stimulators, primary, NCI-H716, NPC library (AID 1117341;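 active = compound raises GLP1 secretion from the human gut endocrine cells, with no numeric limit stated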); details: NCI-H716 cells, at 10 µM, stronger effect = higher value
[11] = HCT116 colon cancer cell growth inhibition, primary screen, CellTiter-Glo luminescence, NPC library (AID 1117342;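 active = compounds that lower survival of HCT116 colon cancer cells in the luminescence readout, no numeric limit stated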); details: at 20 µM (top of the series)
[12] = reduced SW480 viability measured with CellTiter-Glo, NPC library, primary (AID 1117343;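 active = compounds that lower viability of the colon cancer cells in the luminescence readout, with no numeric limit stated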); details: CellTiter-Glo luminescence; at 20 µM (top of the series)
[13] = NPC library primary testing for decreased DLD-1 cell viability via CellTiter-Glo (AID 1117346;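 active = compounds that lower survival of DLD-1 colon cancer cells in the luminescence readout, no cutoff given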); details: DLD-1 viability, CellTiter-Glo luminescence; at 20 µM (top of the series)
[14] = target: 6-phosphogluconate dehydrogenase, decarboxylating (Homo sapiens) (UniProt P52209); assay: inhibition of human phosphogluconate dehydrogenase – biochemical, recombinant enzyme, NADPH absorbance, primary screen (AID 1159550;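 active = at least 20% inhibition of 6-phosphogluconate dehydrogenase activity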); details: recombinant 6PGD, NADPH absorbance 341 nm; at 10 µM; stronger effect = higher value
Sequence of 6-phosphogluconate dehydrogenase, decarboxylating (Homo sapiens) (P52209 whole entry, looked up): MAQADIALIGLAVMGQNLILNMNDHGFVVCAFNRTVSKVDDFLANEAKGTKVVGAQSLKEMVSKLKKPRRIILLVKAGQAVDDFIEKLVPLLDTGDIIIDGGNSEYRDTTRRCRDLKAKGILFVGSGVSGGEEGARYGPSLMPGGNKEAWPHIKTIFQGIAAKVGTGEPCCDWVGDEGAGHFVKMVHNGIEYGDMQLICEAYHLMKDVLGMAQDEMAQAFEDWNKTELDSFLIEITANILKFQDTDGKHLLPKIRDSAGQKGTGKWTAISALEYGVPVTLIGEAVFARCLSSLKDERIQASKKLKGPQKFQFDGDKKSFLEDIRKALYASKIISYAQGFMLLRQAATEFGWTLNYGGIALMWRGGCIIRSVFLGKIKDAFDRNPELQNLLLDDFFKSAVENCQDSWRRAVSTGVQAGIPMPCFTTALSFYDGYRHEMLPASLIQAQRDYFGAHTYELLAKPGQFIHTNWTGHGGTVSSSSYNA

[15] = viability loss in pontine glioma line – cell-based, SU-DIPG-XVII, MIPE5.0, CellTiter-Glo, qHTS, dose response (AID 1347060; cut-off not given, nearly all actives have AC50 up to about 26 µM); details: CellTiter-Glo ATP luminescence
[16] = viability loss in pontine glioma line – cell-based, SU-DIPG-XIII, MIPE4.0, CellTiter-Glo, qHTS, dose response (AID 1347061; cut-off not given, nearly all actives have AC50 up to about 37 µM;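 note: cells exposed to compound for 48 hours before readout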); details: CellTiter-Glo ATP luminescence
[17] = viability loss in pontine glioma line – cell-based, JHH-DIPG-1, MIPE4.0, CellTiter-Glo, qHTS, dose response (AID 1347062; cut-off not given, nearly all actives have AC50 up to about 27 µM); details: JHH-DIPG-1 viability, CellTiter-Glo ATP luminescence
[18] = viability loss in pontine glioma line – cell-based, SU-DIPG-XIII, MIPE5.0, CellTiter-Glo, qHTS, dose response (AID 1347064; cut-off not given, nearly all actives have AC50 up to about 23 µM); details: CellTiter-Glo ATP luminescence
[19] = JHH-DIPG-1 glioma cell viability, MIPE5.0 library, CellTiter-Glo luminescence, qHTS (AID 1347067; cut-off not given, nearly all actives have AC50 up to about 26 µM;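 note: cells exposed to compound for 48 hours before readout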); details: JHH-DIPG-1 glioma viability, CellTiter-Glo ATP luminescence
[20] = viability loss with induced miR-34 in A549 – imaging, A549 dox-inducible miR-34, nuclei and caspase counts, primary screen (AID 1347080;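 active = compounds whose cell count with miR-34 switched on is under 0.7 times the count with it off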); details: A549 miR-34 inducible, Hoechst nuclei count, 48 h
[21] = MELAS cybrid and Rieske KO viability enhancers – cell-based, MELAS cybrids, Rieske KO mouse fibroblasts, CellTiter-Glo, primary screen (AID 1508586;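 active = mean z-score across replicates of 1.96 or higher in either the MELAS or the Rieske mutant cell line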;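 note: z relative to plate mean and SD of compound and empty wells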); details: low glucose
[22] = target: NAD(+) hydrolase SARM1 (Homo sapiens) (UniProt Q6SZW1); assay: blocking NAD cleavage by SARM1 SAM-TIR – cell lysate, NAD-Glo luminescence (AID 1508614;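 active = compound whose remaining NAD level is above about 45 nM, limit read from the data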;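 note: higher remaining NAD means stronger inhibition of SARM1 NADase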); details: SAM-TIR HEK293T lysate NADase, at 1 µM, stronger effect = higher value
Sequence of NAD(+) hydrolase SARM1 (Homo sapiens) (Q6SZW1 whole entry, looked up, the tested form may be a part): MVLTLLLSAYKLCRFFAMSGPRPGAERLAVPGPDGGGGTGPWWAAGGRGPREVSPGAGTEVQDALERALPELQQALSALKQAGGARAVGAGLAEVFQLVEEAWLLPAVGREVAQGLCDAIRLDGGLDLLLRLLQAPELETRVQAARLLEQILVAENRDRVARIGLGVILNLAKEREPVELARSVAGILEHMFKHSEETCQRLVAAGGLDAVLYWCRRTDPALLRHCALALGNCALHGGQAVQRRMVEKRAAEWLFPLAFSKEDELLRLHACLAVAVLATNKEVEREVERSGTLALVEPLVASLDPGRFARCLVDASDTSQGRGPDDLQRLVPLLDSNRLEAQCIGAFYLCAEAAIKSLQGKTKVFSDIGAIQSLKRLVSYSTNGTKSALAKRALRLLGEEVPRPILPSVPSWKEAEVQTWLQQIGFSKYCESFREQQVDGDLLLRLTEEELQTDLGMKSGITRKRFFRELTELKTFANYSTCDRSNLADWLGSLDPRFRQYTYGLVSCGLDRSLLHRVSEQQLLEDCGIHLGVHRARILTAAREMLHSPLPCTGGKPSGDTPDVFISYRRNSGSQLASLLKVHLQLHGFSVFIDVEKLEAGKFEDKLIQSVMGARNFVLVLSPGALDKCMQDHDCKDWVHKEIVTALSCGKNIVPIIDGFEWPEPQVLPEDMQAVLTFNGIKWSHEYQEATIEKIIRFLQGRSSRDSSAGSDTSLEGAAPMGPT

[23] = target: Mitogen-activated protein kinase 7 (Homo sapiens) (UniProt Q13164); assay: Gal4-ERK5 driven luciferase induction – cell-based, HTS, primary screen (AID 1508626;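 active = luciferase signal above three times the same-plate solvent-only control wells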;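 note: luciferase driven by Gal4-ERK5 fusion binding five Gal4 sites before minimal TATA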); details: HeLa Gal4-ERK5 transactivation, 18 h, at 5 µM, stronger effect = higher value
Sequence of Mitogen-activated protein kinase 7 (Homo sapiens) (Q13164 whole entry, looked up, the tested form may be a part): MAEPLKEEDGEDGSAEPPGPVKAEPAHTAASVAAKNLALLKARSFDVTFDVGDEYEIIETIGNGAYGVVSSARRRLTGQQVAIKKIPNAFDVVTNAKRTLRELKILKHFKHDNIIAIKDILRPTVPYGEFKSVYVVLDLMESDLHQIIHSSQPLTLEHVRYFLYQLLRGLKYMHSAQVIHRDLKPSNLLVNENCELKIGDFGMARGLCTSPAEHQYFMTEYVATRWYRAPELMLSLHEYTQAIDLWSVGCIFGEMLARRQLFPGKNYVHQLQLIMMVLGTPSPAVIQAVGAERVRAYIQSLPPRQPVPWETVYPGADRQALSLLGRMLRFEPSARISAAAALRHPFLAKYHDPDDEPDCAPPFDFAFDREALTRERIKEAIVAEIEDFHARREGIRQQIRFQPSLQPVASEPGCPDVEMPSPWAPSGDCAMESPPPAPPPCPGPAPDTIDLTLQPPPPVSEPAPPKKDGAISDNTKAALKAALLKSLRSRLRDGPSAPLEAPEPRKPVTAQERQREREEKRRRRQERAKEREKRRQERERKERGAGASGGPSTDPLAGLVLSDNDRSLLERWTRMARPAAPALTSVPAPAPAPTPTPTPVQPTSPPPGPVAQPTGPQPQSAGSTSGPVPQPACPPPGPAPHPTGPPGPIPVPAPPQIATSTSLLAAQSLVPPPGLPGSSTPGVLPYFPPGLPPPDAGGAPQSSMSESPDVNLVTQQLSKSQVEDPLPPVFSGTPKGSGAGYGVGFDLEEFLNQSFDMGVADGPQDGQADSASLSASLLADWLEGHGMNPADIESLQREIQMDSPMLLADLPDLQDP

[24] = galactose survival enhancers in mitochondrial complex I cybrids – cell-based, galactose medium, ATP luminescence, primary screen (AID 1645843;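 active = z-score of at least 1.8 in each of two replicates, scored against plate mean and spread of sample wells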;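 note: positive z means more ATP and so rescue of galactose-driven cybrid death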); details: complex I mutant cybrid cells, 72 h, stronger effect = higher value
[25] = tested on: F380Y; assay: BK channel mutant inhibitors and activators – cell-based, U2OS BacMam, thallium flux, beta subunits, selectivity assay, profiling panel (AID 1259406); details: U2OS BacMam BK variants, at 30 µM;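 note: initial slope of Thallos dye fluorescence rise after thallium is added; log ratio against the mean of 0.3% DMSO vehicle wells on the same plate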
[26] = tested on: F380Y/beta1; assay: as above; details: U2OS BacMam BK variants, at 30 µM
[27] = tested on: F380Y/beta2Delta; assay: as above; details: U2OS BacMam BK variants, at 30 µM
[28] = tested on: F380Y/beta4; assay: as above; details: U2OS BacMam BK variants, at 30 µM
[29] = target: Calcium-activated potassium channel subunit alpha-1 (Homo sapiens) + Leucine-rich repeat-containing protein 26 (Homo sapiens) (UniProt Q12791+Q2I0M4); assay: as above; details: U2OS BacMam BK variants, F380Y/Slo1WT/gamma1, at 30 µM
Sequence of Calcium-activated potassium channel subunit alpha-1 (Homo sapiens) + Leucine-rich repeat-containing protein 26 (Homo sapiens) (Q2I0M4 whole entry, looked up, one chain of several): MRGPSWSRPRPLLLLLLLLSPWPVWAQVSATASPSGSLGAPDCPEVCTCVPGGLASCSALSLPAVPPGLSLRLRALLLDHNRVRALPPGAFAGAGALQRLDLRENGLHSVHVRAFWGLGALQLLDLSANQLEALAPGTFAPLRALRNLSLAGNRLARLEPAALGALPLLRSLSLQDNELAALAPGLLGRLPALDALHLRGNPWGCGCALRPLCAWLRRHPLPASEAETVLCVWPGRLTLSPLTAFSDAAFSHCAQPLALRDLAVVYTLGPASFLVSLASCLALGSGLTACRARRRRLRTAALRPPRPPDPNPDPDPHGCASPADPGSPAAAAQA

[30] = tested on: R275C; assay: as above; details: U2OS BacMam BK variants, at 30 µM
[31] = tested on: R275C/beta1; assay: as above; details: U2OS BacMam BK variants, at 30 µM
[32] = tested on: R275C/beta2Delta; assay: as above; details: U2OS BacMam BK variants, at 30 µM
[33] = tested on: R275C/beta4; assay: as above; details: U2OS BacMam BK variants, at 30 µM
[34] = tested on: R275C/Slo1WT/beta2; assay: as above; details: U2OS BacMam BK variants, at 30 µM
[35] = stronger effect = lower value, cell number ratio, induced over uninduced
[36] = measured here: relative caspase fold change +Dox/-Dox
[37] = measured here: total cells with miR-34 induction, stronger effect = lower value
[38] = measured here: total cells without miR-34 induction
[39] = MELAS cybrid survival, CellTiter-Glo 48 h, stronger effect = higher value
[40] = Rieske KO mouse fibroblast survival, CellTiter-Glo 72 h

C[C@]12C=CC(=O)C=C1CC[C@@H]1[C@@H]2[C@@H](O)C[C@@]2(C)[C@H]1CC[C@]2(O)C(=O)CO
1.73 and 1.43 and 1.29: fold change [20, 36]
-0.7%: nuclear beta-catenin stimulation ([6]; stimulation, at 2 µM)
-0.0179 and 1.19: z-score [21, 40]
inactive: survival [1] 15.8 | fluorescence ratio [2] 1.02 | inhibition [3] -1.36% | inhibition [4] 0.29% | fluorescence ratio [5] 0.96 | nuclear beta-catenin stimulation ([6]; at 10 µM) -2.6% | insulin secretion stimulation [7] 1.6% | viability decrease [8] -2.7% | tube area decrease [9] 11.2% | GLP1 secretion stimulation [10] -0.5% | inhibition of viability [11] -3.5% | viability decrease (inhibition) [12] -1.5% | viability decrease (inhibition) [13] -18.8% | inhibition [14] -5.44% | outcome [15] | outcome [16] | outcome [17] | outcome [18] | outcome [19] | fold change [20, 35] 0.93 and 0.783 and 0.847 | z-score [21, 39] 0.367 and 0.381 | remaining NAD [22] 10 nM | luciferase signal [23] 84 AU | z-score [24] -0.29 and 0.46 | log fold change Tl+ flux [25] 0.0238 | log fold change Tl+ flux [26] 0.00512 | log fold change Tl+ flux [27] 0.0411 | log fold change Tl+ flux [28] 0.023 | log fold change Tl+ flux [29] -0.0308 | log fold change Tl+ flux [30] 0.0128 | log fold change Tl+ flux [31] 0.0311 | log fold change Tl+ flux [32] 0.0197 | log fold change Tl+ flux [33] -0.0125 | log fold change Tl+ flux [34] -0.0471
8090 and 7780 and 7760: cell count [20, 38]
7530 and 6090 and 6580: cell count [20, 37]

CC(=O)S[C@@H]1CC2=CC(=O)CC[C@]2(C)[C@H]2CC[C@@]3(C)[C@@H](CC[C@@]34CCC(=O)O4)[C@H]12
inactive: survival [1] 17.9 | fluorescence ratio [2] 0.99 | inhibition [3] -3.18% | inhibition [4] -0.48% | fluorescence ratio [5] 0.9 | nuclear beta-catenin stimulation ([6]; at 10 µM) 4.4% | insulin secretion stimulation [7] -2% | viability decrease [8] -2% | tube area decrease [9] 17% | GLP1 secretion stimulation [10] 2.4% | inhibition of viability [11] 28.7% | viability decrease (inhibition) [12] 41.7% | viability decrease (inhibition) [13] 26.4% | inhibition [14] 14.1% | fold change [20, 35] 0.941 and 0.878 and 0.848 | z-score [21, 39] 0.887 and 0.469 | remaining NAD [22] 10 nM | luciferase signal [23] 56 AU | z-score [24] -0.25 and 0.65 | log fold change Tl+ flux [25] -0.00371 | log fold change Tl+ flux [26] 0.0461 | log fold change Tl+ flux [27] -0.0301 | log fold change Tl+ flux [28] -0.0243 | log fold change Tl+ flux [29] 0.0238 | log fold change Tl+ flux [30] 0.0437 | log fold change Tl+ flux [31] 0.0449 | log fold change Tl+ flux [32] 0.0485 | log fold change Tl+ flux [33] 0.0567 | log fold change Tl+ flux [34] 0.0564
1.96 and 1.1 and 1.66: fold change [20, 36]
2.4%: nuclear beta-catenin stimulation ([6]; stimulation, at 2 µM)
0.325 and -0.236: z-score [21, 40]
8520 and 7420 and 8230: cell count [20, 37]
9050 and 8450 and 9710: cell count [20, 38]
